Test results published in PubChem BioAssay (NCI).
Compounds without any hit were thinned out: in the full panel of roughly 83,000, 20% have a hit.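 Growth was measured after 48 h exposure to one concentration of compound in 96-well plates. Values under 10 count as active.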 Calls of active or inactive are those of the source.

What follows are compounds tested on HS 578T breast (assay: NCI-60 one-dose screen, 48 h (100 = growth as untreated, 0 = no growth, -100 = all killed)). Details: 10 µM.

Q: Nc1nc(N)c2cc(S(=O)(=O)c3cccc(C(F)(F)F)c3)ccc2n1 was tested. Which growth did it give?
A: 80.1% (inactive)

Q: For CCN(CC)C(=O)/C=C(/C)c1ccccc1, which growth is on record?
A: 101% (inactive)

Q: Which growth does the source give for CCC(O)CC(CC)CO (stereo unspecified) here?
A: 130% (inactive)

Q: How did the growth turn out when COc1ccc(OC)c(/C=C2\CCc3ccccc3C2=O)c1 was run?
A: 45.4% (inactive)

Q: How did the growth turn out when O=C(O)CCCCNC(=O)c1ccccc1 was run?
A: 108% (inactive)

Q: For C/C(=N/NC(N)=O)c1ccco1, which growth is on record?
A: 110% (inactive)

Q: With Cc1ccc(CCCC(=O)O)c(C)c1 as the compound, how does the growth read?
A: 108% (inactive)

Q: With CC(=O)OCC1OC(OC2=C(CC=C(C)C)C(=O)c3ccccc3C2=O)C(OC(C)=O)C(OC(C)=O)C1OC(C)=O (stereo unspecified) as the compound, how does the growth read?
A: 18% (inactive)

Q: How did the growth turn out when C=CC(O)CCC (stereo unspecified) was run?
A: 110% (inactive)

Q: How did the growth turn out when COc1cc(C(=O)NC(=S)Nc2ccc3ccccc3c2)cc(OC)c1OC was run?
A: 94.5% (inactive)

Q: Which growth does the source give for CCN1C(=O)/C(=C/C=C/N(C)c2ccccc2)SC1=S here?
A: 58.6% (inactive)

Q: With O=[N+]([O-])c1cccc(C(F)(F)F)c1 as the compound, how does the growth read?
A: 103% (inactive)

Q: CCc1ccc(/C(C#N)=C/C=C/c2ccccc2)cc1 was tested. Which growth did it give?
A: 39.7% (inactive)

Q: COC(=O)c1ccc(NC(=O)CCl)cc1 was tested. Which growth did it give?
A: 74.9% (inactive)

Q: How did the growth turn out when CCn1c(=O)n(C)c2c(=O)n(C)c(=O)n(C)c21 was run?
A: 110% (inactive)

Q: Which growth does the source give for COCCCC/C(=N\OCCN)c1ccc(C(F)(F)F)cc1 here?
A: 97.6% (inactive)

Q: For O=[N+]([O-])c1cccc2nsnc12, which growth is on record?
A: 101% (inactive)

Q: Which growth does the source give for CC1(C(N)=O)CCC(C(=O)O)C1(C)C (stereo unspecified) here?
A: 105% (inactive)

Q: Cc1ccc(/C(C#N)=C/c2ccc3c(c2)OCO3)cc1 was tested. Which growth did it give?
A: 83.8% (inactive)

Q: O=C(c1ccccc1)C1CCC1 was tested. Which growth did it give?
A: 115% (inactive)

Q: For C/C(=N\NC(=O)c1ccccc1N)c1ccccc1O, which growth is on record?
A: 97.8% (inactive)

Q: How did the growth turn out when COC(=O)c1cccnc1 was run?
A: 99.3% (inactive)

Q: Which growth does the source give for CN(C)c1ccc(CNC(C(=O)c2ccccc2)c2ccccc2)cc1 (stereo unspecified) here?
A: 46.1% (inactive)

Q: Which growth does the source give for CCCCCC(C)(CC(=O)O)CC(=O)O here?
A: 107% (inactive)

Q: Which growth does the source give for COC(=O)Nc1nc2ccc(C(=O)c3cccs3)cc2[nH]1 here?
A: 20.9% (inactive)

Q: Which growth does the source give for N#CC1(Nc2ccc3c4c(cccc24)CC3)CCCCC1 here?
A: 97.2% (inactive)

Q: CCOC(=O)C/C(C)=N\O was tested. Which growth did it give?
A: 101% (inactive)

Q: With CC(O)COc1ccc(-c2ccccc2)cc1 (stereo unspecified) as the compound, how does the growth read?
A: 106% (inactive)

Q: For CC(=O)c1cc2c(cc1F)C(C)(C)CCC2(C)C, which growth is on record?
A: 99% (inactive)

Q: For C[C@]12CC[C@@H]3c4ccc(OCC(=O)O)cc4CC[C@H]3[C@@H]1CCC2=O, which growth is on record?
A: 95.5% (inactive)

Q: O=C(c1ccc(O)cc1)c1ccc(O)cc1 was tested. Which growth did it give?
A: 107% (inactive)

Q: CC[N+](C)(CC)CCO was tested. Which growth did it give?
A: 107% (inactive)

Q: CC(=O)OC1CC2C(C)(C)OC3CC(=O)OCC32C2CCC3(C)C(=CCC3c3ccoc3)C12C (stereo unspecified) was tested. Which growth did it give?
A: 93.6% (inactive)

Q: For N#CCCN(CCCN1CCOCC1)CN1C(=O)c2ccccc2C1=O, which growth is on record?
A: 113% (inactive)

These compounds were tested on NCI/ADR-RES ovarian in the same assay as above. Details: 10 µM.

Q: Which growth does the source give for Nc1nc(N)c2cc(S(=O)(=O)c3cccc(C(F)(F)F)c3)ccc2n1 here?
A: 52.6% (inactive)

Q: CCN(CC)C(=O)/C=C(/C)c1ccccc1 was tested. Which growth did it give?
A: 102% (inactive)

Q: CCC(O)CC(CC)CO (stereo unspecified) was tested. Which growth did it give?
A: 110% (inactive)

Q: For COc1ccc(OC)c(/C=C2\CCc3ccccc3C2=O)c1, which growth is on record?
A: 17.8% (inactive)

Q: For O=C(O)CCCCNC(=O)c1ccccc1, which growth is on record?
A: 94.8% (inactive)

Q: For C/C(=N/NC(N)=O)c1ccco1, which growth is on record?
A: 101% (inactive)

Q: How did the growth turn out when Cc1ccc(CCCC(=O)O)c(C)c1 was run?
A: 107% (inactive)

Q: CC(=O)OCC1OC(OC2=C(CC=C(C)C)C(=O)c3ccccc3C2=O)C(OC(C)=O)C(OC(C)=O)C1OC(C)=O (stereo unspecified) was tested. Which growth did it give?
A: 32.4% (inactive)

Q: For C=CC(O)CCC (stereo unspecified), which growth is on record?
A: 103% (inactive)

Q: With COc1cc(C(=O)NC(=S)Nc2ccc3ccccc3c2)cc(OC)c1OC as the compound, how does the growth read?
A: 51.5% (inactive)

Q: Which growth does the source give for CCN1C(=O)/C(=C/C=C/N(C)c2ccccc2)SC1=S here?
A: 81.5% (inactive)

Q: Which growth does the source give for O=[N+]([O-])c1cccc(C(F)(F)F)c1 here?
A: 106% (inactive)

Q: CCOc1ccc(/C=N/N=C(N)N)cc1OCC was tested. Which growth did it give?
A: 109% (inactive)

Q: For CCc1ccc(/C(C#N)=C/C=C/c2ccccc2)cc1, which growth is on record?
A: 8.57% (active)

Q: How did the growth turn out when COC(=O)c1ccc(NC(=O)CCl)cc1 was run?
A: 97.1% (inactive)

Q: With CCn1c(=O)n(C)c2c(=O)n(C)c(=O)n(C)c21 as the compound, how does the growth read?
A: 105% (inactive)

Q: With COCCCC/C(=N\OCCN)c1ccc(C(F)(F)F)cc1 as the compound, how does the growth read?
A: 102% (inactive)

Q: O=[N+]([O-])c1cccc2nsnc12 was tested. Which growth did it give?
A: 110% (inactive)

Q: For COc1ccc(NC(=O)CCl)cc1, which growth is on record?
A: 77% (inactive)

Q: Which growth does the source give for CC1(C(N)=O)CCC(C(=O)O)C1(C)C (stereo unspecified) here?
A: 110% (inactive)

Q: Which growth does the source give for Cc1ccc(/C(C#N)=C/c2ccc3c(c2)OCO3)cc1 here?
A: 44.5% (inactive)

Q: For O=C(c1ccccc1)C1CCC1, which growth is on record?
A: 107% (inactive)

Q: How did the growth turn out when C/C(=N\NC(=O)c1ccccc1N)c1ccccc1O was run?
A: 26.7% (inactive)

Q: For COC(=O)c1cccnc1, which growth is on record?
A: 95.9% (inactive)

Q: CN(C)c1ccc(CNC(C(=O)c2ccccc2)c2ccccc2)cc1 (stereo unspecified) was tested. Which growth did it give?
A: 101% (inactive)

Q: How did the growth turn out when CCCCCC(C)(CC(=O)O)CC(=O)O was run?
A: 119% (inactive)

Q: With COC(=O)Nc1nc2ccc(C(=O)c3cccs3)cc2[nH]1 as the compound, how does the growth read?
A: -20.4% (active)

Q: With N#CC1(Nc2ccc3c4c(cccc24)CC3)CCCCC1 as the compound, how does the growth read?
A: 103% (inactive)

Q: With O=C(CS)Nc1ccc2ccccc2c1 as the compound, how does the growth read?
A: 112% (inactive)

Q: How did the growth turn out when CCOC(=O)C/C(C)=N\O was run?
A: 96.6% (inactive)

Q: Which growth does the source give for CC(O)COc1ccc(-c2ccccc2)cc1 (stereo unspecified) here?
A: 110% (inactive)

Q: CC(=O)c1cc2c(cc1F)C(C)(C)CCC2(C)C was tested. Which growth did it give?
A: 99.3% (inactive)

Q: How did the growth turn out when C[C@]12CC[C@@H]3c4ccc(OCC(=O)O)cc4CC[C@H]3[C@@H]1CCC2=O was run?
A: 96.4% (inactive)

Q: How did the growth turn out when O=C(c1ccc(O)cc1)c1ccc(O)cc1 was run?
A: 110% (inactive)

Q: For CC[N+](C)(CC)CCO, which growth is on record?
A: 105% (inactive)

Q: For CC(=O)OC1CC2C(C)(C)OC3CC(=O)OCC32C2CCC3(C)C(=CCC3c3ccoc3)C12C (stereo unspecified), which growth is on record?
A: 124% (inactive)

Q: Which growth does the source give for N#CCCN(CCCN1CCOCC1)CN1C(=O)c2ccccc2C1=O here?
A: 109% (inactive)
